Among the data in ChEMBL document CHEMBL1961873, “Compounds: GSK PKIS; Assays: Nanosyn kinase panel” (2012) are inhibition values, retold here.

Assay [1] has as its system Epidermal growth factor receptor (Homo sapiens), P00533 [T790M]. The conditions noted are these: at 1 µM.
Assay [2] deals with Epidermal growth factor receptor (Homo sapiens), P00533 [L858R,T790M]. The conditions noted are these: at 0.1 µM.
For assay [3] the test system is unchanged. The conditions noted are these: at 1 µM.
Assay [4] has as its target Ephrin type-A receptor 2 (Homo sapiens) (UniProt P29317). The conditions noted are these: at 0.1 µM.
Assay [5] shares this target. The conditions noted are these: at 1 µM.
Assay [6] concerns the target T1, Ephrin type-A receptor 3 (Homo sapiens) (UniProt P29320).
T1 sequence (whole entry): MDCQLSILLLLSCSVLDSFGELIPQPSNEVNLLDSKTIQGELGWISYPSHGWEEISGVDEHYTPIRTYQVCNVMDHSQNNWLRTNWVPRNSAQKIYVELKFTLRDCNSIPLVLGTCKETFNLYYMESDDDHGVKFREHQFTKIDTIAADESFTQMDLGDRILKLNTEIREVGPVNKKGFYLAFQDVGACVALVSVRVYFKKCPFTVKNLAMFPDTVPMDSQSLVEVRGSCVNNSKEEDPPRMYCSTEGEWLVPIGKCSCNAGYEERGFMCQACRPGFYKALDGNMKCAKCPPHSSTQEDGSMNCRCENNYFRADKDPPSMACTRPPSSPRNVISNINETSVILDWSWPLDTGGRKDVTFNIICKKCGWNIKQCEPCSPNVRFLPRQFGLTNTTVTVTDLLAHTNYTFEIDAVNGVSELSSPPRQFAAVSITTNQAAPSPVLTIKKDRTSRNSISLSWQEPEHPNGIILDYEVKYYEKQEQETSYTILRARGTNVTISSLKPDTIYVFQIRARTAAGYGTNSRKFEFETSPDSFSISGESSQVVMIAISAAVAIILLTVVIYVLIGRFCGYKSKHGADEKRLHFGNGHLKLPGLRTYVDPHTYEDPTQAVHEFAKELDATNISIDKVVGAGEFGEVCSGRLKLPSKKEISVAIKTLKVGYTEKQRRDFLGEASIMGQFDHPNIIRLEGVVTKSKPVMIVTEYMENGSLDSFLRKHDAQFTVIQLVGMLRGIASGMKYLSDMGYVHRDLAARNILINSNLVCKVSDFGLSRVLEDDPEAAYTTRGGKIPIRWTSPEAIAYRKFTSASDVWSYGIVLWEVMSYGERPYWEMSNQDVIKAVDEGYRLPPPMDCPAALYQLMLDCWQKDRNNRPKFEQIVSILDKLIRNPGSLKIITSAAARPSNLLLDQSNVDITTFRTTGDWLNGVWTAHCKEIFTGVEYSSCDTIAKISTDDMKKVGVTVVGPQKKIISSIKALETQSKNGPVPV
The conditions noted are these: at 0.1 µM.

For assay [7], the target named is T1, Ephrin type-A receptor 3 (Homo sapiens). The conditions noted are these: at 1 µM.
For assay [8], the target named is Ephrin type-A receptor 4 (Homo sapiens) (UniProt P54764). The conditions noted are these: at 0.1 µM.
Assay [9] shares this target. The conditions noted are these: at 1 µM.
Assay [10] has as its target T2, Ephrin type-B receptor 2 (Homo sapiens) (UniProt P29323).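 Note: reported as mean inhibition of EPHB2, from the GSK PKIS dataset.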
T2 sequence (whole entry): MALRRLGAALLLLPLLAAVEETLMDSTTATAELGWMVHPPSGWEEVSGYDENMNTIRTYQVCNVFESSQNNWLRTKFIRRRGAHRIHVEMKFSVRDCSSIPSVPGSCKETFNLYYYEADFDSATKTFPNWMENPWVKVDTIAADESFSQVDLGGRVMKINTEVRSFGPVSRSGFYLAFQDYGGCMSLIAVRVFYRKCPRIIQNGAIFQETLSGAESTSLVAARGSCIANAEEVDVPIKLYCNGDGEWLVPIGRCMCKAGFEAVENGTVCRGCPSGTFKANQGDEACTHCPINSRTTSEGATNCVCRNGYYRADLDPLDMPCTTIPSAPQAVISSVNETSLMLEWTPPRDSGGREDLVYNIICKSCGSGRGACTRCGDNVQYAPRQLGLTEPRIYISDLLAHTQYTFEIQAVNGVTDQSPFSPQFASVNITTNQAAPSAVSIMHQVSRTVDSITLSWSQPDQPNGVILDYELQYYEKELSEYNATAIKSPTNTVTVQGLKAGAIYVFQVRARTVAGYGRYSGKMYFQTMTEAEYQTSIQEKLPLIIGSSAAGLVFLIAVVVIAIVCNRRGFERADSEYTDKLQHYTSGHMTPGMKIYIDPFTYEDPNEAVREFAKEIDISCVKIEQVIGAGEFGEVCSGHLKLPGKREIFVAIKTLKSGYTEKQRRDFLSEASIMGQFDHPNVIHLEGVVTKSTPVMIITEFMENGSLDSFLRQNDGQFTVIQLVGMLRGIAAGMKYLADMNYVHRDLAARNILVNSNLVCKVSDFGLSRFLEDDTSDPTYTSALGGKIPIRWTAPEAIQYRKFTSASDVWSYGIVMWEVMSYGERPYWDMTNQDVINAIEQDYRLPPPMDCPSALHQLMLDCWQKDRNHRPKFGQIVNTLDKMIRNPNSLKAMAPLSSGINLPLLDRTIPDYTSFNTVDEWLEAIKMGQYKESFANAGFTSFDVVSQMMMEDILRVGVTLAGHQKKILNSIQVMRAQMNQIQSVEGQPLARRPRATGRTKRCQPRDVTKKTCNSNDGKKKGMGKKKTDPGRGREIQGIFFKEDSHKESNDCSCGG
The conditions noted are these: at 0.1 µM.

Sequence of Ephrin type-A receptor 2 (Homo sapiens) (P29317 whole entry): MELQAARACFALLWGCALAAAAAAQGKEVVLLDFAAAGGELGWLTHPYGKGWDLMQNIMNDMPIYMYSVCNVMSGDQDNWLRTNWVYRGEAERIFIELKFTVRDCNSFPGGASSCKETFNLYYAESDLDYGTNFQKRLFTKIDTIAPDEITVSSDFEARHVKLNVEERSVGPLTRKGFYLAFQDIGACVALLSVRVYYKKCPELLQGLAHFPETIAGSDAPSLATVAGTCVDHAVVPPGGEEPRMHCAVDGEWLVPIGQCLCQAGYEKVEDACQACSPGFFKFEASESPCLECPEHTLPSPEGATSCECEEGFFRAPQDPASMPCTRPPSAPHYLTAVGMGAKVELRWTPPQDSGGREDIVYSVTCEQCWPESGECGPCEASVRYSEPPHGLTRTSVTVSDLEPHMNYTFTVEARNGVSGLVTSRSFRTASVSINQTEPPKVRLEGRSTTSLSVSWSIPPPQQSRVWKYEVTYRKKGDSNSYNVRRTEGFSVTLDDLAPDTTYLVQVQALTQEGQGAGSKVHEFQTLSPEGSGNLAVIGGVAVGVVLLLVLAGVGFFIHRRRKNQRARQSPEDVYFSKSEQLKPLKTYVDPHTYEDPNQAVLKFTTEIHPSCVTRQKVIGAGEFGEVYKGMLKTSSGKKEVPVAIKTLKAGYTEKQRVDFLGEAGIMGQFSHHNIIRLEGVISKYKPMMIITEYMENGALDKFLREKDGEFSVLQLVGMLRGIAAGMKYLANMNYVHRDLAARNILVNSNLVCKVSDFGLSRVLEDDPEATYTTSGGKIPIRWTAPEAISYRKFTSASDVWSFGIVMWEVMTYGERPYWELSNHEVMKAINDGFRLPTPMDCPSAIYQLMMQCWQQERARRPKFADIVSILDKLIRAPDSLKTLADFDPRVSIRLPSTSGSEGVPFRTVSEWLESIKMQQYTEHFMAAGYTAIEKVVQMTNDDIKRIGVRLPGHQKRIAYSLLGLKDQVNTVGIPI
Sequence of Ephrin type-A receptor 4 (Homo sapiens) (P54764 whole entry): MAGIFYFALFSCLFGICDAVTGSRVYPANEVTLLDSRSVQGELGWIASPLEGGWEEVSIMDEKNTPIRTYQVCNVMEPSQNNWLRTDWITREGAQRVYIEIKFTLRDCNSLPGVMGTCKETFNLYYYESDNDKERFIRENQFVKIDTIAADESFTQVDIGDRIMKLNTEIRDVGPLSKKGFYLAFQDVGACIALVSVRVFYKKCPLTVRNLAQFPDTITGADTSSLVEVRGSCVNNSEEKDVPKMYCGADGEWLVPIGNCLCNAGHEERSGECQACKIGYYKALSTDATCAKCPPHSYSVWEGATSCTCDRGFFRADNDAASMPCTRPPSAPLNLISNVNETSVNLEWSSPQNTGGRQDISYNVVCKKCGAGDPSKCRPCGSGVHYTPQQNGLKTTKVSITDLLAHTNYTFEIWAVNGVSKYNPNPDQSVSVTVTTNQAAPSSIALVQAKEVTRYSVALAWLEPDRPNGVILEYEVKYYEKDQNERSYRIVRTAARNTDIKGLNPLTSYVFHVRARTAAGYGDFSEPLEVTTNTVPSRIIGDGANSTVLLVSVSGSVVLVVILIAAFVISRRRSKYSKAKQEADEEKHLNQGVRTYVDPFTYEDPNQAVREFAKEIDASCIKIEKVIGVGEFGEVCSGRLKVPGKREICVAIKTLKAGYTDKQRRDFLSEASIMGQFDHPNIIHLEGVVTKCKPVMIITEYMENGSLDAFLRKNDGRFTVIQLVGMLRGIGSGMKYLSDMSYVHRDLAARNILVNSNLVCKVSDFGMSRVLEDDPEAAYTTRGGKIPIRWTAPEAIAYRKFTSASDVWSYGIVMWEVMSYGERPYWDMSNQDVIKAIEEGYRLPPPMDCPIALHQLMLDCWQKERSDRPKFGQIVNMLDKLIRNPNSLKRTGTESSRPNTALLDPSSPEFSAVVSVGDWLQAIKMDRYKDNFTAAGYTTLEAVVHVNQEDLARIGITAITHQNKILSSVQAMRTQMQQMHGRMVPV
Sequence of Epidermal growth factor receptor (Homo sapiens), P00533 [L858R,T790M] (P00533 whole entry T790M/L858R, looked up): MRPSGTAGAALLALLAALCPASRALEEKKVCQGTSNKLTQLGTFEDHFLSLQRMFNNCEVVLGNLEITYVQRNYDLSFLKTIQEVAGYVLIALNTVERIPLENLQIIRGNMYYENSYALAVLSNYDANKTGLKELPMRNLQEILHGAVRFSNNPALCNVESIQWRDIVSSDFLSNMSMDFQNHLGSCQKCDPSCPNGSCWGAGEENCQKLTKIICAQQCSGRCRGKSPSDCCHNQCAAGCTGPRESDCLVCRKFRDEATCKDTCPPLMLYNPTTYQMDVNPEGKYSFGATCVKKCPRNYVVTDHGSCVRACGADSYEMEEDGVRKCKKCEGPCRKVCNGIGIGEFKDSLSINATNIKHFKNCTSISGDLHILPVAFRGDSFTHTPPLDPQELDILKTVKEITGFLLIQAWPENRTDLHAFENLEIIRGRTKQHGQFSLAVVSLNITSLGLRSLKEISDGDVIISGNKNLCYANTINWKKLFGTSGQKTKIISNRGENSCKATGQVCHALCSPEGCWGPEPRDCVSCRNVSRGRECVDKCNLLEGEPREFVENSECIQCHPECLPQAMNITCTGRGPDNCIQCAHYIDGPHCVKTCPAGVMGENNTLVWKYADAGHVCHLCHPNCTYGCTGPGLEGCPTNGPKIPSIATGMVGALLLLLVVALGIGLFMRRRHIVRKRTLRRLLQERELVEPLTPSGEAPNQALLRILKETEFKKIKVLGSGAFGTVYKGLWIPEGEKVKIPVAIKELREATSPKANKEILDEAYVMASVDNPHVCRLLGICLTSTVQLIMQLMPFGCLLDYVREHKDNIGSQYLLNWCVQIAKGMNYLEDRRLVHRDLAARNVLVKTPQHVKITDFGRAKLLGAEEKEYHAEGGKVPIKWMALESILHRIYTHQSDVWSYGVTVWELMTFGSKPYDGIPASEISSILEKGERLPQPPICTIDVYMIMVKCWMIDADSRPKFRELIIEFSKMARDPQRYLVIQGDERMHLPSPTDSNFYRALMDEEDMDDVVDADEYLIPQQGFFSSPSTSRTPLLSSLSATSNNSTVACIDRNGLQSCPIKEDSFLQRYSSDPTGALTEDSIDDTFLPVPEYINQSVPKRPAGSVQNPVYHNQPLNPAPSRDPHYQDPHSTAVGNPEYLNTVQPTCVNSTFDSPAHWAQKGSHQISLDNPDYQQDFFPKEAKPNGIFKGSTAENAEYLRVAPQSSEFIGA
Sequence of Epidermal growth factor receptor (Homo sapiens), P00533 [T790M] (P00533 whole entry T790M): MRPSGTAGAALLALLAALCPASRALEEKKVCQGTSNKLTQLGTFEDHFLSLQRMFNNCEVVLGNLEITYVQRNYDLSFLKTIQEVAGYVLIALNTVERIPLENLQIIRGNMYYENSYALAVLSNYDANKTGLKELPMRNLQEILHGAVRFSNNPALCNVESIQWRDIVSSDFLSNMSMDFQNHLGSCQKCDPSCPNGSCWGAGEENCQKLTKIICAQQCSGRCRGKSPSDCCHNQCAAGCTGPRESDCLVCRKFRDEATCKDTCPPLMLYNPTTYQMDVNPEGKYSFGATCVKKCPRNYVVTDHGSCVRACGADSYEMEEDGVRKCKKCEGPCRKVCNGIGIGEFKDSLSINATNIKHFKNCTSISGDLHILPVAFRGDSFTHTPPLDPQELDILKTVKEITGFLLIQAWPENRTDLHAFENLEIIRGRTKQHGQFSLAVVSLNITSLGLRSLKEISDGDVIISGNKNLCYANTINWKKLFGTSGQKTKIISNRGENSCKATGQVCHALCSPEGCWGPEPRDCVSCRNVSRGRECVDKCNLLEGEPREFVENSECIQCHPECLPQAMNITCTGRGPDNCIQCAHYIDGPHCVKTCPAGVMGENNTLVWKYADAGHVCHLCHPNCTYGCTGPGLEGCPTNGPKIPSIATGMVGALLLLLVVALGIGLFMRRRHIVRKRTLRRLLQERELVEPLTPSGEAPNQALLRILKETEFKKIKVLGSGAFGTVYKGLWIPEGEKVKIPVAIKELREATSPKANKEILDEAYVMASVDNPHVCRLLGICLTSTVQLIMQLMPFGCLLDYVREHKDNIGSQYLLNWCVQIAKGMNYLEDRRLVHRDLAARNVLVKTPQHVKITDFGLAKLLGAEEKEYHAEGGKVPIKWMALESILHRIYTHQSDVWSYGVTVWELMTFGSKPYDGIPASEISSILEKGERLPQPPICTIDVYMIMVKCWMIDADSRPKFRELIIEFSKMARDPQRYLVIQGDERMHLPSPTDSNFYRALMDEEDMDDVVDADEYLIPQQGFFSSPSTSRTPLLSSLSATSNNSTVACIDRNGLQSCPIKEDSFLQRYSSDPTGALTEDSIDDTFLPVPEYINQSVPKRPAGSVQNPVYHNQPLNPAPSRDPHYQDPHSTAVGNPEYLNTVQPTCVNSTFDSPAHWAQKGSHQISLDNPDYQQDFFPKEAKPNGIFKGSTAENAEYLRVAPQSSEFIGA

As for `N#Cc1cccc(Nc2nccc(-c3cnn4ncccc34)n2)c1`, the inhibition (as a rule, the drop in the measured response relative to a control, in per cent) was 6.4% in [1]; 0.25% in assay [2]; 9.41% in assay [3]; 2.26% in assay [4]; 15% in [5]; 8.11% in [6]. Also, the inhibition turned out to be 19.2% in assay [7], 13% in [8], 43.8% in assay [9] and 15.1% in [10].
Take `CC(C)c1ccc(Nc2nccc(-c3cnn4ncccc34)n2)cc1`: the inhibition in assay [1] was 2.45%; in assay [2], -0.56%; in assay [3] it was 2.24%; in [4], -0.98%; in [5], 0.28%; in assay [6], 1.96%. The inhibition stood at 4.55% in assay [7], 8.08% in assay [8], 10.3% in [9] and 7.64% in [10].
Consider `Oc1cccc(-c2nc(-c3ccccc3)[nH]c2-c2ccncc2)c1`, for which the inhibition amounted to 2.55% in assay [1]; 2.26% in [2]; 4.01% in [3]; 1.93% in assay [4]; 7.66% in assay [5]; 7.79% in assay [6]. The inhibition is 6.42% in assay [7], 11.7% in [8], 32.9% in [9] and 8.8% in [10].
Turning to `C[C@@H](Oc1cc(-n2cnc3ccc(OCC4CCN(C)CC4)cc32)sc1C(N)=O)c1ccccc1C(F)(F)F`, the inhibition in [1] is 1.67%; in assay [2], 1.72%; in [3], 18.6%; in assay [4] it was -3.67%; in assay [5] it was -3.26%; in [6] it was -6.9%. For the same compound, the inhibition in assay [7] was -0.01%; in assay [8], -6.91%; in assay [9] it was -4.57%; in assay [10] it was -9.54%.
In the case of `COC(=O)Nc1nc2cc(Oc3ccc(NC(=O)Nc4cccc(Br)c4)cc3)ccc2[nH]1`, the inhibition in assay [1] was 2.61%; in assay [2], -0.2%; in assay [3], -0.25%; in assay [4], 28.1%; in assay [5] it was 55.2%; in [6], 13%. The inhibition in [7] is 12.4%; in assay [8], 52.1%; in [9] it was 76.9%; in assay [10], 56.7%.
Regarding `CS(=O)(=O)Nc1cccc(-c2ccc3c(NC(=O)C4CC4)n[nH]c3c2)c1`, the inhibition in [1] was -1.01%; in [2], 0.55%; in [3], -1.6%; in assay [4], 0.19%; in assay [5], 1.68%; in [6], 1.66%. The inhibition was -1.02% in assay [7], 1.83% in assay [8], -7.46% in assay [9] and -4.01% in [10].
In the case of `CN(c1ccc(NC(=O)Nc2ccc(OC(F)(F)F)cc2)cc1)c1ccnc(Nc2cccc(S(N)(=O)=O)c2)n1`, the inhibition amounted to 1.56% in [1]; 2.59% in assay [2]; 2.24% in assay [3]; 3.48% in [4]; 35.4% in assay [5]; 5.58% in assay [6]. Also, the inhibition was found to be 18.3% in assay [7], 9.59% in assay [8], 59.8% in assay [9] and 10.9% in assay [10].
As to `COc1cc(Nc2nccc(-c3cnn4ncccc34)n2)cc(OC)c1`, the inhibition in [1] was -0.64%; in assay [2] it was 2.35%; in [3], 15.8%; in assay [4], 2.66%; in assay [5], 24.3%; in [6] it was 3.17%. Besides, the inhibition came to 11.1% in [7], 9.67% in assay [8], 45.3% in [9] and 4.13% in assay [10].
On to `Nc1ccc(C#Cc2cncnc2Nc2ccc(OCc3cccc(F)c3)c(Cl)c2)cc1`, for which the inhibition in [1] is 2.68%; in assay [2] it was -0.93%; in assay [3], 0.42%; in [4] it was 0.44%; in assay [5], 0.03%; in assay [6] it was 3.68%. The inhibition in assay [7] turned out to be 3.02%; in [8] it was 6.49%; in assay [9], 8.04%; in [10], 1.34%.
In the case of `Cc1ccc2c(-c3ccnc(Nc4cccc(C(F)(F)F)c4)n3)c(-c3ccccc3)nn2n1`, the inhibition in [1] is 57.7%; in assay [2], 35.2%; in assay [3], 87.6%; in assay [4] it was 0.69%; in assay [5] it was 4.04%; in assay [6], 5.98%. The inhibition stood at 15.1% in assay [7], 8.59% in [8], 33.9% in [9] and 17.6% in assay [10].
Regarding `O=C(Nc1ccc(Oc2ccc3[nH]c(NC(=O)c4ccco4)nc3c2)cc1)Nc1cc(C(F)(F)F)ccc1F`, the inhibition was -1.32% in assay [1]; 1.13% in assay [2]; 0.64% in assay [3]; 18.8% in [4]; 82.8% in assay [5]; 4.15% in assay [6]. In addition, the inhibition was 15.9% in assay [7], 36.3% in assay [8], 86.9% in assay [9] and 36.1% in assay [10].
Take `CCS(=O)(=O)c1ccc(OC)c(Nc2nccc(N(C)c3ccc4c(C)n[nH]c4c3)n2)c1`: the inhibition in assay [1] was 18.8%; in assay [2], 2.67%; in [3], 4.47%; in assay [4], 3.32%; in assay [5], 10.1%; in assay [6], 4.4%. Further, the inhibition in assay [7] was found to be 12.2%; in assay [8] it was 11.8%; in assay [9], 45.3%; in assay [10], 16.4%.
Turning to `NC(=O)c1cccc(Nc2nccc(Nc3cccc(F)c3)n2)c1`, the inhibition was 1.97% in assay [1]; -1.09% in assay [2]; 2.58% in assay [3]; -0.63% in assay [4]; 17.9% in [5]; 0.42% in [6]. The inhibition is 7.65% in [7], 5.65% in [8], 29.1% in assay [9] and 3.44% in assay [10].
As to `Cc1ccc(NC(=O)CC2CC2)cc1-c1ccc(C(=O)NCC2CC2)cc1`, the inhibition in assay [1] was found to be 2.09%; in assay [2], 0.02%; in assay [3], 0.35%; in assay [4] it was 0.66%; in assay [5] it was 1.4%; in assay [6], 3.45%. The inhibition in [7] was 4.59%; in assay [8], 8.26%; in assay [9], 12.9%; in assay [10] it was 6.33%.
In the case of `COc1ccc(-c2nn3ncccc3c2-c2ccnc(Nc3cccc(C(F)(F)F)c3)n2)cc1`, the inhibition is 2.06% in assay [1]; -0.41% in assay [2]; 7.35% in assay [3]; 0.1% in assay [4]; -0.64% in assay [5]; 4.37% in [6]. Moreover, the inhibition was found to be 5.21% in assay [7], 5.95% in assay [8], 8.87% in assay [9] and 2.91% in assay [10].
Consider `Nc1nccc(-c2c(-c3ccc(F)cc3)nn3cc(C(F)(F)F)ccc23)n1`, for which the inhibition in [1] is 2.37%; in assay [2], -0.45%; in assay [3], 1.18%; in [4] it was 0.62%; in [5] it was -0.02%; in assay [6], 0.75%. Further, the inhibition in assay [7] was -0.28%; in assay [8], 2.89%; in assay [9], 5.34%; in assay [10] it was -9.27%.
